This note sets out measurements from PubChem BioAssay.

Experiment [1] in a line: yeast TOR pathway RPL19A-GFP modulators, primary screen, cell-based, S. cerevisiae, multiplex flow cytometry (AID 1862; in the data active = percent of DMSO control GFP below about 86%;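 note: lower values mimic rapamycin by blocking the RPL19A rise seen in DMSO cells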). The settings on record: S. cerevisiae RPL19A-GFP strain, flow cytometry fluorescence, 3 h; at 10 µM; stronger effect = lower value.
Experiment [2] in a line: modulators of MEP2-GFP levels in yeast, primary screen, S. cerevisiae, multiplex flow cytometry (AID 1867;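 active = GFP response, as percent of the DMSO control, above the screen-wide mean plus 3 SD, about 139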;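 note: median GFP channel fluorescence of barcode-gated MEP2-GFP cells measured by flow cytometry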). Conditions: S. cerevisiae MEP2-GFP strain, 3 h, at 10 µM, stronger effect = higher value, 100% means same as DMSO wells. A general note: In flow cytometry, cells or beads pass a laser one at a time.
A short description of experiment [3]: modulators of CIT2-GFP expression in yeast, primary screen, S. cerevisiae, GFP fusion, multiplex flow cytometry (AID 1870;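 active = percent response above a set limit, the screen-wide mean plus 3 SD, cut at about 130% in these data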;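 note: barcoded CIT2-GFP strain pooled with four other GFP strains with rapamycin as positive control; median GFP fluorescence per well over plate mean of DMSO wells so 100% = DMSO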). The settings on record: 3 h, at 10 µM, stronger effect = higher value.
The nature of experiment [4]: modulators of LAP4-GFP expression in yeast, primary screen, S. cerevisiae, multiplex flow cytometry (AID 1873;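 active = GFP signal, as percent of the solvent control, above the screen mean plus 3 SD, about 149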). Conditions: 3 h, at 10 µM, stronger effect = higher value.
Experiment [5] can be described thus: modulators of AGP1-GFP expression in yeast TOR pathway, primary screen, cell-based, multiplex flow cytometry, S. cerevisiae (AID 1887;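 active = GFP signal above the screen-wide mean plus 3 SD, that is over about 124.5% of the solvent control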;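 note: AGP1-GFP fusion strain of S. cerevisiae within a five-strain barcoded multiplex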). The settings on record: 3 h, at 10 µM, stronger effect = higher value.
A short description of experiment [6]: inhibitors of CD8+ T cell-vesicle binding, pilot screen, LFA-1/ICAM-1 modulator project, MLPCN validation set, flow cytometry (AID 2523).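 For vesicle binding response: mean PE anti-B7-1 fluorescence of CD8+ cells relative to row control; 100% = QL9-loaded vesicles with DMSO vehicle in the same plate row.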 Conditions: 2C mouse CD8+ T cells, at 7 µM, stronger effect = lower value; double positive events: measured here: CD8+/vesicle+ event percentage.
In experiment [7] the target is Integrin beta-1 (Homo sapiens) + Integrin alpha-4 (Homo sapiens) (UniProt P13612+P05556). In words: inhibition of HUTS-21 binding to VLA-4, pilot screen, VLA-4 allosteric modulator project, U937 cells, HUTS-21 mAb, flow cytometry, validation set (AID 2674;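 active = inhibition above 50%, about 3 SD of the validation set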;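 note: antibody binding induced by the VLA-4 ligand LDV present at three times its Kd; 0% = LDV ligand with antibody and no compound and 100% = antibody without LDV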). The settings on record: HUTS-21 LIBS mAb binding, at 6.7 µM, stronger effect = higher value, binding induced by LDV ligand.

Experiment [8] in a line: superoxide lowering in aged yeast cells, pilot screen, validation compound set (AID 2706;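 active = superoxide response below 65% of plate, a cut near 3 SD across the whole screen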;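 note: yeast exposed to compound for one week at 30 degrees C before staining; 100% = mean of all compound wells on the same plate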). The settings on record: S. cerevisiae aging, superoxide DHE fluorescence; at 10 µM; stronger effect = lower value.
The target in experiment [9] is Beta-adrenergic receptor kinase 1 (Homo sapiens) (UniProt P25098). Kind of experiment: GRK2 binders displacing RNA aptamer, biochemical, validation, human GRK2, bead flow cytometry (AID 488806;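 active = aptamer binding inhibition above 30%, about 3 SD of noise from non-fluorescent compounds; inactive = inhibition at or below 30%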). Conditions: bead-bound GRK2, FAM-aptamer displacement, at 10 µM, stronger effect = higher value.
In experiment [10] the target is Beta-2 adrenergic receptor (Homo sapiens) (UniProt P07550). In words: beta2AR agonists driving receptor internalization, pilot screen, cell-based, FAP fluorogen, flow cytometry, validation set (AID 504459;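 active = percent response above 42, roughly 3 SD of non-fluorescent test compounds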;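 note: agonist-driven loss of surface beta2AR via internalization measured by FAP dye flow cytometry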). Conditions: Am2.2-beta2AR cells, FAP surface receptor flow cytometry; at 10 µM; stronger effect = higher value.
The target in experiment [11] is AP-2 complex subunit beta (Homo sapiens) (UniProt P63010). In words: inhibitors of arrestin peptide binding to AP2, pilot screen, biochemical, validation set, GST-AP2 beads, flow cytometry (AID 504541;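 active = inhibition above 54%, about 3 SD of non-fluorescent compounds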;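 note: AP2 carries R879A mutation and is captured from E. coli lysate; bead-bound FITC arrestin peptide fluorescence measuring arrestin peptide binding to AP2; 0% = DMSO wells and 100% = excess unlabeled arrestin peptide control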). The settings on record: FITC arrestin peptide, at 10 µM, stronger effect = higher value, AP2 beta2 appendage fragment, R879A mutant.
Experiment [12] can be described thus: yeast V-ATPase proton transport modulators, S. cerevisiae, pHLuorin, HTS validation (AID 504600; in the data active = response above about 15%;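 note: plate controls were DMSO for no effect and reference compound for full effect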). The settings on record: S. cerevisiae pHLuorin cytosolic pH, at 10 µM, stronger effect = higher value.
Experiment [13] has as its system anti-desmoglein-3 scFv antibody binding to human DSG3. Kind of experiment: inhibitors of anti-DSG3 scFv binding to DSG3, pilot screen, biochemical, validation compound set, bead-based, flow cytometry (AID 588368;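 active = binding below the plate cutoff, the plate median minus 3 SD, with a reading above zero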;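 note: signal is the median channel fluorescence of bead-bound GFP antibody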). The settings on record: Protein G beads, DSG3-Fc, scFv-GFP binding, at 10 µM, stronger effect = lower value.
Experiment [14] is described as follows: inhibitors of fungal efflux pumps CDR1, CDR2, MDR1, pilot screen, validation compound set, multiplex, phenotypic (AID 588506;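 active = efflux inhibition above 0.42, the validation set average plus 4 SD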;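 note: Nile Red retained in cells so higher fluorescence means more efflux inhibition; 0 = negative control wells and 1 = enniatin B 25 µM full block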). The settings on record: S. cerevisiae pump-expressing triplex, Nile Red efflux flow cytometry; at 10 µM; stronger effect = higher value; the pumps come from Candida albicans.
Experiment [15] addresses ATP-binding cassette sub-family B member 6 (Homo sapiens) (UniProt Q9NP58). Kind of experiment: ABCB6 transporter inhibitors, pilot screen, K562-ABCB6 cells, flow cytometry, validation set (AID 588550;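 active = inhibition above the screen-wide mean plus 3 SD, about 51%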;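 note: 0% = DMSO wells and 100% = benzethonium chloride 70 µM positive control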). Conditions: K562-ABCB6 porphyrin accumulation, 1 h, at 10 µM, stronger effect = higher value.
Experiment [16] can be described thus: promoters of myeloid differentiation in arrested cells, primary screen, cell-based, GFP/MAC1 double positive, flow cytometry, validation set (AID 588685;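 active = differentiation response of at least 50%, scaled between solvent and reference control, from cells with both markers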;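 note: compound exposure lasts four days before antibody staining and flow analysis; 0% = DMSO wells and 100% = 5 µM fulvestrant positive control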). The settings on record: ER-HoxA9 marrow cells, stronger effect = higher value, normalized: vehicle 0, fulvestrant 100.

For orientation: inhibition means the change of the read-out against control, counted positive when it falls.

Records with an inconclusive call do not appear. Calls of active or inactive are those of the source.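 Rule for the calls, unless noted: active = response below a set limit, under 55% cells CD8-positive and vesicle-bound, and CD8 cells' 90th-percentile brightness under 279; inactive = the rest.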

Chain of Beta-adrenergic receptor kinase 1 (Homo sapiens) (P25098 whole entry, looked up): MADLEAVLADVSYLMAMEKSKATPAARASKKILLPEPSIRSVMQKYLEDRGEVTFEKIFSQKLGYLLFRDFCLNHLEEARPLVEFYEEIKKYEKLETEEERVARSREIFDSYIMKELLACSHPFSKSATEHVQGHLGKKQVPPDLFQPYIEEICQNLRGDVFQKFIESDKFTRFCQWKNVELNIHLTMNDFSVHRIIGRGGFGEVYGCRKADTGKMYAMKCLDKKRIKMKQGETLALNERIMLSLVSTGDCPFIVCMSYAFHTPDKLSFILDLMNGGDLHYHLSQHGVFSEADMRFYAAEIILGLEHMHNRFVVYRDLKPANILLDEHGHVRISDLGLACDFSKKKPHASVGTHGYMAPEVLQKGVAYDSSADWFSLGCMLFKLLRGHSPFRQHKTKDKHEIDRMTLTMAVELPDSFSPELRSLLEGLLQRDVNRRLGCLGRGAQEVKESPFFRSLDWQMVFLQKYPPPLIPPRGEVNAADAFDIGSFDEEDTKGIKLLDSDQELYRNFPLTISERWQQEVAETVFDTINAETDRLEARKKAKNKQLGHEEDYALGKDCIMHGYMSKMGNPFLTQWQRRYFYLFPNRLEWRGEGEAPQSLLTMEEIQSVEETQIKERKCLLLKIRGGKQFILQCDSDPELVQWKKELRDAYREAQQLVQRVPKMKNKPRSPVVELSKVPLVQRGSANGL
Chain of ATP-binding cassette sub-family B member 6 (Homo sapiens) (Q9NP58 whole entry, looked up): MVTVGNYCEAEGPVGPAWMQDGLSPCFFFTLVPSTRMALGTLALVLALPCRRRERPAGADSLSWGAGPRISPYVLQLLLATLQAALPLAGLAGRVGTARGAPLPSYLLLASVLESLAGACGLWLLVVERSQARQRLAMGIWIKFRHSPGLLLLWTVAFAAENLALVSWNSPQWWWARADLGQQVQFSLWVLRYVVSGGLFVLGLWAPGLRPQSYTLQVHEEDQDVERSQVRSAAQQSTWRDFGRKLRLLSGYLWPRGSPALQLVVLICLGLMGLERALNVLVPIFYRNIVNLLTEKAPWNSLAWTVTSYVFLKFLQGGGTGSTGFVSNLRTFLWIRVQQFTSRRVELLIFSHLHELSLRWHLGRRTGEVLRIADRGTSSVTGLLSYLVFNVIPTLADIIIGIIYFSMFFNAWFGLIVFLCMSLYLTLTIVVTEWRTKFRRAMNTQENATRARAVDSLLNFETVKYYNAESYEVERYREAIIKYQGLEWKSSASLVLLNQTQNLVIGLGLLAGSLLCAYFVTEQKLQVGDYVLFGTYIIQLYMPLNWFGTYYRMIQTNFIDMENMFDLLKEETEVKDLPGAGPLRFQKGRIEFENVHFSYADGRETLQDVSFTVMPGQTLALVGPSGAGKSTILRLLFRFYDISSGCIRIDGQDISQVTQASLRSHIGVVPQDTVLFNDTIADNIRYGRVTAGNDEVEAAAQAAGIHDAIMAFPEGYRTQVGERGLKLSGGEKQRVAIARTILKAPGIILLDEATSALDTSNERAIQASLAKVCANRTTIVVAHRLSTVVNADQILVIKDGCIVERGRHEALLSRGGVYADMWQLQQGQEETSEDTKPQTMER
Chain of AP-2 complex subunit beta (Homo sapiens) (P63010 whole entry, looked up, the tested form may be a part, one chain of several): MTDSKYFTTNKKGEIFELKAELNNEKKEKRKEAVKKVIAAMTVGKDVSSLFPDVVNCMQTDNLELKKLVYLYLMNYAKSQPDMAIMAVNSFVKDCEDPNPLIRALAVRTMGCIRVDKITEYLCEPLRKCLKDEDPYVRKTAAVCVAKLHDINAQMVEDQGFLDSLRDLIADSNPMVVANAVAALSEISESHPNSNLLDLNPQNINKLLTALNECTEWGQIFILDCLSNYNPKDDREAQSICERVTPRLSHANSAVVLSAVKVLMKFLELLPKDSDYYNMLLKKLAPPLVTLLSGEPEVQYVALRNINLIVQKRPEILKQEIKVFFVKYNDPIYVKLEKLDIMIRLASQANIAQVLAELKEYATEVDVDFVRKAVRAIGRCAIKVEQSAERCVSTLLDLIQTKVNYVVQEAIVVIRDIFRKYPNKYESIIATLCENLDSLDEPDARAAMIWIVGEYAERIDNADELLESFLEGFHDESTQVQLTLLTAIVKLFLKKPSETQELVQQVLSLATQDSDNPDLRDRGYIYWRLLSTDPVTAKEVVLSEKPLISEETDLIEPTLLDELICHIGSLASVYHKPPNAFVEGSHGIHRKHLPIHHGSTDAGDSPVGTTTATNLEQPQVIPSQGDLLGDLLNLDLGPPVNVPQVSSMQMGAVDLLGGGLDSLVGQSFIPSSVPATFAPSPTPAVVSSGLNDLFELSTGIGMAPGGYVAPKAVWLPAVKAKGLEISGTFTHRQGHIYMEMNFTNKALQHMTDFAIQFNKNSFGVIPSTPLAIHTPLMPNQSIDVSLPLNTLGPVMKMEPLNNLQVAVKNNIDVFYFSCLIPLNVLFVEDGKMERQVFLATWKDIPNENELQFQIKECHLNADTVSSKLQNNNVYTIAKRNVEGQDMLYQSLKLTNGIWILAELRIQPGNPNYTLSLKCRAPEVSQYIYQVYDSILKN
Chain of Integrin beta-1 (Homo sapiens) + Integrin alpha-4 (Homo sapiens) (P05556 whole entry, looked up): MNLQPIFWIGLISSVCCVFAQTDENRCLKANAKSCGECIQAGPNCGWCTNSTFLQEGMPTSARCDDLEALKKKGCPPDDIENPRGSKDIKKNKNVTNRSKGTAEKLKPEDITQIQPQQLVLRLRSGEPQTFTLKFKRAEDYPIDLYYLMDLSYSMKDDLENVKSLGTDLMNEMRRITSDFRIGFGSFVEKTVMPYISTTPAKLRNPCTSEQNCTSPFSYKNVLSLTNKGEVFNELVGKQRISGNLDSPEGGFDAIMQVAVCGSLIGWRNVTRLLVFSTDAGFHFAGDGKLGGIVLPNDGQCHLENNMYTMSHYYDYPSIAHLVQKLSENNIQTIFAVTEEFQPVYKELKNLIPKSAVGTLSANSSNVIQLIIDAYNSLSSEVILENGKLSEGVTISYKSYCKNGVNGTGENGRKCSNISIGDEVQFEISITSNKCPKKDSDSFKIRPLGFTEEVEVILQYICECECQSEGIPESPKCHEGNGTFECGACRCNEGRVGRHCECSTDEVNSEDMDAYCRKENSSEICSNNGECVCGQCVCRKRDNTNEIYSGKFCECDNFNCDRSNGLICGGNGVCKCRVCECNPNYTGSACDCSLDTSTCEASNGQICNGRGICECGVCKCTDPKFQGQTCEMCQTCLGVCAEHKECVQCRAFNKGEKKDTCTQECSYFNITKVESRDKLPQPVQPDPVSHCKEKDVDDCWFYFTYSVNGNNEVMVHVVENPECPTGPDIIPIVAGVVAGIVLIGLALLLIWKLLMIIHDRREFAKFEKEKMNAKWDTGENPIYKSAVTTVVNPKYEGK
Chain of Integrin beta-1 (Homo sapiens) + Integrin alpha-4 (Homo sapiens) (P13612 whole entry, looked up): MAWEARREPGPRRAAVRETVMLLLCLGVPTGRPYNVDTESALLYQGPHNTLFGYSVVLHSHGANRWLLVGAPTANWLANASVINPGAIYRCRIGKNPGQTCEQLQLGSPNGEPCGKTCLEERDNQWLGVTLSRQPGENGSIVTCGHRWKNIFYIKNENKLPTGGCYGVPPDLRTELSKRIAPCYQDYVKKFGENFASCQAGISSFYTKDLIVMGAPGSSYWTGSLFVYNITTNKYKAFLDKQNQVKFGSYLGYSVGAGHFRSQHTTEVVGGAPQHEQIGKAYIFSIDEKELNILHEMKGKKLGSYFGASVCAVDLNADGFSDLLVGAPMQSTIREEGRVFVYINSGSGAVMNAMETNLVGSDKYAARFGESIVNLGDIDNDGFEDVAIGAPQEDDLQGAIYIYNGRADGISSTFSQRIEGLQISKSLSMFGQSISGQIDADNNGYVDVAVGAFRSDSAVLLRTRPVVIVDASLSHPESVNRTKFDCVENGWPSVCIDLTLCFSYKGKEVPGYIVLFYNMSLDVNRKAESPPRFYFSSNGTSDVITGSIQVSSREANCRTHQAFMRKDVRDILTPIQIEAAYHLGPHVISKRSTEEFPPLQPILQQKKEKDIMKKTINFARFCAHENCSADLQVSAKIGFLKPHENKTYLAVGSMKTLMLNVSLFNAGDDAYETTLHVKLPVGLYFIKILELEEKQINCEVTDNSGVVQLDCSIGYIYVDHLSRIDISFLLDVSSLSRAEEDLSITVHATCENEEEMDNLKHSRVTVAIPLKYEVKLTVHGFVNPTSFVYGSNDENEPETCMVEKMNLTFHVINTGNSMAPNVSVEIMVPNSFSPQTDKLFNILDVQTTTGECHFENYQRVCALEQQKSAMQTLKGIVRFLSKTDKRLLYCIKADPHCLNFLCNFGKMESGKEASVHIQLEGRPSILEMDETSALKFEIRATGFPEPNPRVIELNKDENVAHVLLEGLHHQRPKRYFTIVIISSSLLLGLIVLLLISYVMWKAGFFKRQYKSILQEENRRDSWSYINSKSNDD
Chain of Beta-2 adrenergic receptor (Homo sapiens) (P07550 whole entry, looked up): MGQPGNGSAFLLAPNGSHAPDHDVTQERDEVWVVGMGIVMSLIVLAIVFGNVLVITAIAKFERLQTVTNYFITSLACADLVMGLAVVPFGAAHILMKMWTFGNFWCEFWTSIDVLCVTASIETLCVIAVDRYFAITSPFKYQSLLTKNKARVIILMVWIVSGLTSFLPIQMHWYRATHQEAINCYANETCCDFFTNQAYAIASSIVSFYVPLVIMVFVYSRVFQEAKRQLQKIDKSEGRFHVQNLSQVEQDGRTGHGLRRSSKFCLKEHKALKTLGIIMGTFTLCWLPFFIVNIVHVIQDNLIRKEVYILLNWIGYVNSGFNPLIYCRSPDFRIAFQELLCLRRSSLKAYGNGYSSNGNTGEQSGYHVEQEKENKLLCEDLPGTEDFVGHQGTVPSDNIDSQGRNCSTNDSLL

Consider `O=C(O)[C@H](Cc1ccccc1)NC(=O)N1CCC(Cc2ccccc2)CC1`, for which the percent of DMSO control GFP in experiment [1] is 104% (inactive). In addition, the GFP response vs DMSO in [2] was 102% (inactive); in experiment [4] it was 100% (inactive). For the same compound, in experiment [3], the percent response of DMSO control was 96% (inactive). For the same compound, the GFP response, % of DMSO in experiment [5] is 99.9% (inactive). This compound displayed a double positive events in experiment [6] of 67%. Further, the vesicle binding response in experiment [6] is 122% (inactive). For the same compound, the inhibition in experiment [7] was -0.31% (inactive); in experiment [11], 4.86% (inactive); in [15], 6% (inactive). Moreover, the superoxide response (% of plate) in [8] was 108% (inactive). Further, in experiment [9], the aptamer binding inhibition is -6% (inactive). Further, the response was 9.92% (inactive) in experiment [10] and 0.86% (inactive) in experiment [12]. Also, the binding (% of control) in experiment [13] was 99.5% (inactive). Also, the efflux inhibition (fraction of control) in experiment [14] is -0.18 (inactive). Besides, the differentiation response in experiment [16] is -5.68% (inactive).
With `CCC(=O)Oc1ccc(C(=O)Nc2ccc([N+](=O)[O-])cc2)cc1`, in experiment [1], the percent of DMSO control GFP was 87.8% (inactive). Moreover, the results for the GFP response vs DMSO in [2] and in [4] were 148% (active) and 82.5% (inactive), respectively. Further, the percent response of DMSO control in experiment [3] was 90% (inactive). In experiment [5], the GFP response, % of DMSO was 80.8% (inactive). The compound further came in with a double positive events in experiment [6] of 61.8%. Also, in experiment [6], the vesicle binding response was 195% (inactive). For the same compound, the inhibition was -0.33% (inactive) in experiment [7], 15.9% (inactive) in experiment [11] and 14% (inactive) in [15]. For the same compound, the superoxide response (% of plate) in experiment [8] is 88.4% (inactive). For the same compound, the aptamer binding inhibition in experiment [9] is 5% (inactive). For the same compound, the response in [10] was 4.9% (inactive); in experiment [12] it was -4.69% (inactive). The binding (% of control) in experiment [13] is 100% (inactive). Besides, the efflux inhibition (fraction of control) in experiment [14] is -0.38 (inactive). Besides, the differentiation response in experiment [16] is -6.55% (inactive).
For the compound `COc1cc(NC(=S)NC(=O)c2cccs2)ccc1NC(=O)C(C)C`, the percent of DMSO control GFP in [1] is 99.7% (inactive). For the same compound, the GFP response vs DMSO is 108% (inactive) in experiment [2] and 124% (inactive) in experiment [4]. Besides, in experiment [3], the percent response of DMSO control is 90.1% (inactive). Besides, the GFP response, % of DMSO in experiment [5] is 101% (inactive). The double positive events in experiment [6] was found to be 66.4%. Further, in experiment [6], the vesicle binding response is 265% (inactive). Also, the inhibition in [7] is -14.1% (inactive); in experiment [11], -6.94% (inactive); in experiment [15], 9% (inactive). Moreover, the superoxide response (% of plate) in [8] was 113% (inactive). Besides, the aptamer binding inhibition in experiment [9] is 3% (inactive). Besides, the values for the response in experiment [10] and in experiment [12] were -2.44% (inactive) and 1.32% (inactive), respectively. Besides, the binding (% of control) in [13] is 96.8% (inactive). For the same compound, in experiment [14], the efflux inhibition (fraction of control) is 0.05 (inactive). Moreover, in [16], the differentiation response was -28% (inactive).
In the case of `CC1(C)CC(NC(=O)C23CCC(C)(C(=O)C2=O)C3(C)C)CC(C)(C)N1` (stereo not given), the percent of DMSO control GFP in [1] was 99% (inactive). Also, the GFP response vs DMSO is 112% (inactive) in experiment [2] and 116% (inactive) in experiment [4]. For the same compound, the percent response of DMSO control in experiment [3] was 88.2% (inactive). In addition, the GFP response, % of DMSO in [5] is 99.2% (inactive). In addition, the double positive events in experiment [6] was found to be 65.1%. The vesicle binding response in experiment [6] was 166% (inactive). Besides, the values for the inhibition in experiment [7], in experiment [11] and in [15] were 10.5% (inactive), -0.24% (inactive) and 13% (inactive), respectively. In experiment [8], the superoxide response (% of plate) is 96.1% (inactive). The aptamer binding inhibition in experiment [9] is 3% (inactive). In addition, the response is -4.74% (inactive) in experiment [10] and 6.45% (inactive) in experiment [12]. In experiment [13], the binding (% of control) was 99.7% (inactive). In [14], the efflux inhibition (fraction of control) was 0.19 (inactive). Also, the differentiation response in [16] is 12% (inactive).
For `Cc1ccc(SCC(=O)Nc2nccs2)cc1`, in experiment [1], the percent of DMSO control GFP is 101% (inactive). Moreover, the GFP response vs DMSO in experiment [2] was 105% (inactive); in experiment [4], 120% (inactive). Besides, the percent response of DMSO control in experiment [3] was 98.6% (inactive). For the same compound, the GFP response, % of DMSO in experiment [5] was 99.7% (inactive). The double positive events in experiment [6] was determined as 60.5%. In addition, in [6], the vesicle binding response was 4850% (inactive). For the same compound, the inhibition in experiment [7] is 6.4% (inactive); in [11] it was -4.67% (inactive); in experiment [15] it was 4% (inactive). Also, the superoxide response (% of plate) in experiment [8] is 110% (inactive). Further, the aptamer binding inhibition in experiment [9] is 4% (inactive). For the same compound, the response is -0.63% (inactive) in [10] and -0.83% (inactive) in experiment [12]. For the same compound, in [13], the binding (% of control) is 95.3% (inactive). Also, in experiment [14], the efflux inhibition (fraction of control) was -0.24 (inactive). For the same compound, the differentiation response in experiment [16] is -2.4% (inactive).
